# High-throughput results as filed in PubChem.
# GPR151 ag: activators of human GPR151, primary screen, cell-based, PathHunter beta-arrestin, luminescence. G-protein coupled receptor 151 (Homo sapiens), Q8TDV0. activation, % at 11.2 µM. hit rate 1% among 650,000. PathHunter beta-arrestin GPR151 cells; in the data active = activation above about 4.9%;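 also: 0% = median of compound wells and 100% = cells with positive control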
# TEAD-YAP block: TEAD-YAP interaction inhibition, primary screen, TEAD-YAP interaction inhibitor project, luminescence, HEK-TIYL cells; hit rate 1.4% among 640,000; inhibition, % at 9.12 µM; TEAD-Gal4/YAP UAS-luciferase luminescence; in the data active = inhibition above about 32%;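 also: 0% = median of test compound wells and 100% = reference inhibitor wells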
# MITF primary: MITF inhibitors, primary screen, biochemical, AlphaScreen, human; hit rate 0.91% among 650,000; AlphaScreen MITF homodimerization, bead proximity signal; inhibition, % at 2.6 µM; Microphthalmia-associated transcription factor (Homo sapiens), O75030; in the data active = inhibition above about 50%;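 also: 0% = vehicle wells with protein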
# Target sequence (O75030 whole entry, looked up): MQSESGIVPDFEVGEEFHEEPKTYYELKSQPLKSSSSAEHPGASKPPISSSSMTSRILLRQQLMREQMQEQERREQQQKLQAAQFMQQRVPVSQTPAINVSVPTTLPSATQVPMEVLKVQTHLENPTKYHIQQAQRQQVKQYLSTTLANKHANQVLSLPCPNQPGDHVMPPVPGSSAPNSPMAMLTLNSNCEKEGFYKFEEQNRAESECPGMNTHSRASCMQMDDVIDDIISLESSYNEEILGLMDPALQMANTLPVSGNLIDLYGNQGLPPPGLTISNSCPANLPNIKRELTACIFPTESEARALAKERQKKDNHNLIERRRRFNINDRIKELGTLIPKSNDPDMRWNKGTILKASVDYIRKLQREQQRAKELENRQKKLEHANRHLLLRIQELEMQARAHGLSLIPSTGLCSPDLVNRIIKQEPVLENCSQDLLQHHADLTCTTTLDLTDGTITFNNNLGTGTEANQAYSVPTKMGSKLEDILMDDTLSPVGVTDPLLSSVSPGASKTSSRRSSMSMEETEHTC
# FBW7 activator: FBW7 E3 ligase activators, primary screen, biochemical, AlphaScreen, human; F-box/WD repeat-containing protein 7 (Homo sapiens), Q969H0; AlphaScreen FBW7–phospho-cyclin E peptide binding, activator screen; normalized activity (activation), % at 26.1 µM; hit rate 0.13% among 650,000; AID 1259310, 2017; in the data active = normalized activity above about 1.9%;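 also: purified mutant Fbw7 with reduced substrate affinity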
# Starred values were filed as active, the others as inactive. Most compounds without a hit are left out; they make up all but 3.5% or so of the library.
SMILES,GPR151 ag,TEAD-YAP block,MITF primary,FBW7 activator
CCN(CC)C(=O)C1CCCN(c2nc(C)cc(NCc3cccc(C(F)(F)F)c3)n2)C1 (stereo unspecified),-1.6,35.2*,2.9,0.0
CN(C)S(=O)(=O)c1cccc(CSc2nnc3c(Cl)cc(Cl)cn23)c1,0.0,-7.6,-1.7,0.0
O=S(=O)(c1ccc(-n2cccn2)cc1)N1CCc2ccccc21,-1.0,6.0,5.9,0.6
Nc1ccc(Oc2ccc3c(c2)C(=O)N(c2cccc(N)c2)C3=O)cc1,0.5,-27.1,10.1,3.4*
Cc1cccc(N2CCN(C(=O)c3cccc(N4C(=O)C5C6C=CC(C6)C5C4=O)c3)CC2C)c1 (stereo unspecified),0.0,6.3,4.5,0.2
COC(=O)C1Cc2c([nH]c3ccccc23)C(c2ccc([N+](=O)[O-])cc2)N1 (stereo unspecified),0.8,5.9,3.6,-0.1
CCCNC(=O)c1cnc(Nc2nccc3ccccc23)s1,-0.7,-51.0,-0.7,0.1
OC[C@H]1O[C@@H](n2cnc3c(NCc4ccco4)ncnc32)[C@H](O)[C@@H]1O,0.8,73.7*,0.1,-0.1
Nc1cccc(NS(=O)(=O)c2ccc(F)cc2)c1,1.3,-3.3,-1.6,-0.1
CCCNC(=O)CCS(=O)(=O)c1nc(-c2ccc(OC)cc2)cc(C(F)(F)F)n1,-0.1,9.7,2.9,2.1*
CC(C)c1ccc2oc(-c3ccc(Cl)c(N)c3)nc2c1,-5.9,82.9*,2.0,0.1
N#CC1=C(N)Oc2c([nH]c(=O)[nH]c2=O)C1c1cccc([N+](=O)[O-])c1 (stereo unspecified),-0.3,4.2,10.3,-0.9
Cn1cnc([N+](=O)[O-])c1Sc1nc2ccccc2[nH]1,-0.7,56.2*,0.6,0.5
Oc1ccc(-c2nc3cc4sc(-c5ccc(O)cc5)nc4cc3s2)cc1,0.1,12.2,6.8,0.0
CCC(C)NC(=O)Cc1c(C)nc2c(-c3ccccc3)c(C)nn2c1C (stereo unspecified),0.3,0.6,-1.0,0.0
CCOC(=O)C1=C(C)N=c2s/c(=C/c3ccc(-c4ccc([N+](=O)[O-])cc4Br)o3)c(=O)n2C1c1ccc(N(C)C)cc1 (stereo unspecified),-0.2,6.8,6.8,0.1
Cc1ccc(C(=O)Nc2sc3c(c2C(N)=O)CCCCCC3)o1,1.2,2.4,-7.1,0.0
N#C/C(=C\c1ccc(OCC(=O)NCC2CCCO2)cc1)C(=O)NCCc1ccccc1 (stereo unspecified),-0.1,0.5,7.7,2.0*
CSc1ccccc1N=CC1=C(O)CC(c2ccccc2)CC1=O (stereo unspecified),0.3,4.7,12.7,0.1
O=C(Nc1ccncc1)c1ccc2c(c1)C(=O)N(C1CCCCC1)C2=O,-0.5,32.2*,-9.4,-0.1
COc1cc(Nc2nc(NC3CCC(O)CC3)nc3c2ncn3Cc2ccc(C(F)(F)F)cc2)cc(OC)c1OC (stereo unspecified),1.5,47.0*,6.6,0.0
Cc1ccc2c(NC(=O)c3ccccc3F)noc2n1,-1.6,-10.3,-7.6,0.2
Cc1cc(-c2ncn(-c3ccc(Nc4ncc5ccc(-c6cnn(C)c6)cc5n4)cc3)n2)ccn1,-2.7,88.5*,26.9,0.6
COc1ccc(Cl)cc1C(=O)NCc1ccc2c(c1)cc(C)n2C,1.1,43.9*,-1.2,0.1
O=C(CSc1ccc(-c2ccc3c(c2)OCO3)nn1)N1CCCC1,-1.1,6.4,0.8,-0.1
SMILES,GPR151 ag,TEAD-YAP block,MITF primary,FBW7 activator
COc1ccc(Cl)cc1NC(=S)N(Cc1cccnc1)Cc1ccco1,1.6,-7.3,-63.8,0.2
CCOc1ccc(CCNC(=O)c2cc([N+](=O)[O-])ccc2Cl)cc1OCC,0.0,39.0*,15.6,0.6
CC(=O)N(/N=C1\Sc2ccccc2C1=O)c1cccc(C)c1,-1.1,-42.2,-0.5,-0.1
Cc1ncn(-c2ccc(Nc3cc(-c4cnn(CCc5ccccc5)c4-c4ccc(F)cc4)ccn3)cc2)n1,-0.3,33.6*,24.3,0.2
COc1cc(Cl)cc(/C=N/NC(=O)c2ccccc2O)c1O,-0.1,74.5*,44.7,-2.7
CC(C)NC(=O)CN(c1ccc(Br)cc1)S(C)(=O)=O,-0.5,16.4,2.9,1.9*
CCn1c(=O)c2c(nc3n(CC)c(C)cn23)n(C)c1=O,0.7,6.9,-2.8,0.0
COc1ccccc1C(=O)Nc1cccc(N2CCC(NCCSC)CC2)c1,-0.7,47.4*,12.3,-0.1
COc1ccc(OC)c(NC2=C(Cl)C(=O)c3ccccc3C2=O)c1,1.7,27.2,61.8*,-0.5
COc1cc(CN2CCc3nnc(CCc4ccccc4)n3CC2)cc2c1OCO2,1.7,4.0,2.1,0.0
COC(=O)c1c2c(n3cc4ccccc4cc13)C(=O)c1ccccc1C2=O,0.5,-4.7,87.0*,0.1
OCCCNc1ccc2ncc(-c3ccsc3)n2n1,-1.6,51.0*,-0.2,0.8
Nc1c(C(=O)c2ccc(F)cc2)sc2nc(-c3ccccc3)cc(-c3ccco3)c12,2.2,7.1,63.4*,0.0
Oc1c(CN2CCCCC2)cc(Br)c2cccnc12,0.3,58.4*,98.4*,-1.3
Cc1ccc(NC(=O)c2cc3c(=O)n4cccc(C)c4nc3s2)cc1Cl,-0.5,5.3,-6.9,-0.5
CC(C)(C)P(=NC(=S)Nc1ccccc1)(N1CCOCC1)N1CCOCC1,-1.6,1.6,0.4,-0.1
COc1cc(C(=O)N/N=C(\C)Cc2ccccc2)cc(OC)c1OC,-0.3,58.4*,12.0,-0.1
COc1ccc(/C=C/C(=O)Nc2nc(CN3CCc4ccccc4C3)cs2)cc1OC,1.5,45.2*,-7.7,-0.3
CC(=O)Nc1nnc(C(c2ccccc2)c2ccccc2)s1,0.2,-10.8,-6.4,-0.1
O=C(Cn1ncc2c(=O)oc3ccccc3c21)Nc1cc(-c2cccc(F)c2)no1,0.3,-0.3,0.7,0.1
Nc1ccc(N2C(=O)c3ccc(N)cc3C2=O)cc1,0.2,34.4*,8.0,0.0
O=C(O)c1ccc([N+](=O)[O-])c2c1NC(c1ccc([N+](=O)[O-])cc1)C1CC=CC21 (stereo unspecified),0.0,5.9,85.3*,-1.4
COCC(C)n1c(C)cc(C(=O)COC(=O)c2oc3ccccc3c2C)c1C (stereo unspecified),-0.8,-0.2,5.1,0.0
c1cncc(-c2nc(NCCCn3ccnc3)cc(-c3ccncc3)n2)c1,-1.5,13.1,13.0,-0.7
COc1ccc(OC)c(CN2CCSCC2)c1,3.4,-7.8,28.1,-0.1
SMILES,GPR151 ag,TEAD-YAP block,MITF primary,FBW7 activator
O=C(NC1CCCCC1)NC1(C(=O)NCCCN2CCOCC2)CCCCC1,-0.4,3.0,11.2,1.9*
CC1Cc2cc(S(=O)(=O)N(C)CC(=O)Nc3cccnc3)ccc2N1C(=O)C1CC1 (stereo unspecified),-1.3,39.3*,8.1,-0.2
COc1cccc(C(=O)N/N=C(\C)CC(=O)Nc2ccc(Br)cc2)c1,-0.5,-0.8,8.8,1.3
COc1ccc(C(=O)NNC(=O)CSc2nc3sc(C)c(C)c3c(=O)[nH]2)cc1,4.5,7.1,16.9,0.0
O=C(N/N=C/c1ccc([N+](=O)[O-])o1)c1ccccc1,0.7,-4.7,7.4,0.0
CCS(=O)(=O)C1=NN2C(=N)/C(=C\c3ccc(Br)o3)C(=O)N=C2S1,-0.4,-0.2,77.7*,-0.6
CC(C)(C)P(=NC(=S)NNCCO)(N1CCCCCC1)N1CCCCCC1,2.0,78.3*,-6.4,-0.2
CCC(=O)Oc1c(OC)cc(/C=C2\N=C(c3cccs3)OC2=O)cc1OC,-0.1,5.5,13.8,0.7
Cc1cc(C(C)(C)C)cc(C)c1S(=O)(=O)Nc1ccc(C(N)=O)cc1,3.3,4.2,15.2,0.1
